These results are taken from PubChem BioAssay (NCATS).

Results filed as inconclusive are left out. Calls of active or inactive are those of the source. Calls follow the shape of the dose curve; as a rule, active = well fitted inhibition curve with a large enough effect; inconclusive = small, poorly fitted or top-dose-only effect; inactive = no such curve, though single readings can be large or run the other way.
% is scaled to controls: 0 for no effect and ±100 for the full control effect; potency is read from the fitted curve at half-maximal effect.

This assay can be described thus: Primary qHTS for inhibitors of nuclear receptor binding SET domain protein 2 (NSD2) in an RCH-ACV wild type WT cells (2C) (AID 1645877). Also: nearly all actives have a fitted effect of over 70% in size. As to conditions: RCH-ACV (leukaemia line) NSD2 WT (2C) viability, CellTiter-Glo, 72 h; series mostly up to 44.9 µM; activity change, negative = cell killing: at the top concentration. From the text: Assay Provider: Jonathan D. Licht, MD
University of Florida College of Medicine, Gainesville, FL
Mutations in epigenetic regulators are common in relapsed pediatric acute lymphoblastic leukemia (ALL). Here, we uncovered the mechanism underlying the relapse of ALL driven by an activating mutation of the NSD2 histone methyltransferase (p.E1099K). […] Correction of this mutation restored glucocorticoid sensitivity. The transcriptional response to glucocorticoids was blocked in NSD2 mutant cells due to depressed glucocorticoid receptor (GR) levels and the failure of glucocorticoids to autoactivate GR expression. […] Pre-treatment of NSD2 p.E1099K cell lines and PDX samples with PRC2 inhibitors reversed glucocorticoid resistance in vitro and in vivo.
High-throughput drug screening of isogenic RCH-ACV cell lines was performed at the National Center for Advancing Translational Science (NCATS), National Institutes of Health as previously described (1). Briefly, isogenic RCH-ACV NSD2 p.E1099K mutant (9B) and WT cells (2C) were plated at 500 cells/well in a 1536-well plate with a 72-hour incubation with compounds prior to addition of CellTiter-Glo to assess cell viability. NCATS libraries screened include: NPC, MIPE 5.0, Kinase and NPACT. To determine compound activity in the qHTS assay, the concentration-response data for each sample was plotted and modeled by a four-parameter logistic fit yielding IC50 and efficacy (maximal response) values. The area under the curve (AUC) of the dose-response curve ensures both efficacy (magnitude of cell killing) and potency (concentration that elicits cell killing) are accounted for in the analysis of activity.
1. Tobie D Lee, Olivia W Lee, Kyle R Brimacombe, Lu Chen, Rajarshi Guha, Sabrina Lusvarghi, Bethilehem G Tebase, Carleen Klumpp-Thomas, Robert W Robey, Suresh V Ambudkar, Min Shen, Michael M Gottesman, Matthew D Hall. A High-Throughput Screen of a Library of Therapeutics Identifies Cytotoxic Substrates of P-glycoprotein. Mol Pharmacol. 2019, Nov;96(5):629-640.
For `Cc1cc(O[C@@H](CCC(F)(F)F)c2ccc(C(=O)NCCC(=O)O)cc2)cc(C)c1-c1ccc(C(C)(C)C)cc1`, the “activity change, negative = cell killing” value was -21.9% (inactive).

In the case of `COc1ccc(S(=O)(=O)N2CCc3cccc(-c4ccncc4)c32)cc1`, the Potency is 0.934 µM (active).

Regarding `C=CC(=O)Nc1ccc(F)c(-c2ncnc3[nH]cc(C(=O)OCC)c23)c1`, the Potency is 14.8 µM (active).

Regarding `COc1ccc(-c2ccc3c(N4CCOC[C@@H]4C)nc(N4CCOC[C@@H]4C)nc3n2)cc1CO`, the Potency was 0.0934 µM (active).

Turning to `O=C(c1ccc(Nc2nc(C3CC3)cn3c(-c4cn[nH]c4)cnc23)c(F)c1)N1CCOCC1`, the Potency is 9.34 µM (active).

With `CC[C@H](Nc1ncnc2nc[nH]c12)c1oc2ccccc2c(=O)c1-c1cccc(F)c1`, the Potency was 1.48 µM (active).

Turning to `C=C1C(=O)OC2/C=C(/C)CC/C=C(/C)CCC12` (stereo not given), the Potency is 8.33 µM (active).

As for `Cc1ccc(Sc2ccccc2N2CCNCC2)c(C)c1`, the Potency is 7.42 µM (active).

As for `C[C@@H](C(=O)Nc1ccc(Cl)cc1)C1CCC(c2ccnc3ccc(F)cc23)CC1` (stereo not given in full), the Potency was 13.2 µM (active).

Take `Nc1n[nH]c(N)c1N=Nc1ccc(O)cc1`: the Potency is 14.6 µM (active).

As to `[N-]=[N+]=N[C@]1(CO)O[C@@H](n2ccc(N)nc2=O)[C@@H](O)[C@@H]1O`, the Potency is 3.66 µM (active).

With `CCN(C)S(=O)(=O)Nc1ccc(F)c(C(=O)c2c[nH]c3ncc(-c4cnc(C5CC5)nc4)cc23)c1F`, the Potency is 7.42 µM (active).

With `Nc1nc2cc(-c3ccc4ncc(C(=O)N5CCOCC5)n4c3)ccc2o1`, the Potency is 9.34 µM (active).

As for `CC[C@]12C=CCN3CC[C@@]4(c5cc([C@@]6(C(=O)OC)CC7C[C@@H](C(C)(F)F)CN(Cc8c6[nH]c6ccccc86)C7)c(OC)cc5N(C)[C@H]4[C@@](O)(C(=O)OC)[C@@H]1OC(C)=O)[C@@H]32` (stereo not given in full), the Potency is 0.186 µM (active).

In the case of `Cc1noc(C)c1-c1ccc(-c2cc(C(N)=O)c(NC(N)=O)s2)c(O[C@H]2CCNC2)c1`, the Potency is 14.8 µM (active).

Take `COc1ncc(Nc2ncc(C(C)N3CCN(S(C)(=O)=O)CC3)cc2-c2nc(C)nc(N)n2)cc1F` (stereo not given): the “activity change, negative = cell killing” value is -43.3% (inactive).

For the compound `CN[C@H]1CN(c2ccc3c(=O)c(C(=O)O)cn(-c4nccs4)c3n2)C[C@@H]1OC`, the Potency was 0.0762 µM (active).

Take `CC[C@@H]1[C@H](F)C(=O)N[C@@H]1COc1nccc2cc(C(N)=O)c(OC)cc12`: the Potency is 10.5 µM (active).

As to `C[C@@H]1COCCN1c1cc(-c2ccnn2C)c2ccnc(-c3ccn[nH]3)c2n1`, the Potency was 0.186 µM (active).

As for `CCN1C(=O)N2Cc3cc(OC)cc(OC)c3[C@@H](C)C=C2C12CCN(Cc1cc(C)cc(C)c1)CC2`, the Potency was 18.6 µM (active).

For the compound `Cc1ccc(C(=O)OCc2ccc([C@@H](CN)C(=O)Nc3ccc4cnccc4c3)cc2)c(C)c1`, the Potency is 3.62 µM (active).

In the case of `Nc1ncccc1-c1nc2ccc(-c3ccccc3)nc2n1-c1ccc(C2(N)CCC2)cc1`, the Potency was 0.186 µM (active).

For `CC(/C=C/[C@@H]1C[C@]1(C)c1ccc2c(c1)C(C)(C)CCC2(C)C)=C\C(=O)O`, the “activity change, negative = cell killing” value is -5.42% (inactive).

Take `Cc1ccc(-n2nc(C(C)(C)C)cc2NC(=O)NCc2cc(F)ccc2Oc2ccc3c(cnn3CCO)c2)cc1`: the Potency was 14.8 µM (active).

As for `CCCCOc1ccc(CC/C=C2\SC(=O)N(CCN)C2=O)cc1`, the Potency is 8.2 µM (active).

With `CC(C)(C)C[C@H]1N[C@@H](C(=O)NC2CCC(O)CC2)[C@H](c2cccc(Cl)c2F)[C@@]12C(=O)Nc1cc(Cl)ccc12` (stereo not given in full), the Potency was 0.468 µM (active).

Turning to `O=C1NC(=O)/C(=C\c2ccc(-c3ccc(F)cc3O)o2)S1`, the Potency is 11.6 µM (active).

On to `Cn1cc(C2=C(c3cn(C)c4cc([N+](=O)[O-])ccc34)C(=O)NC2=O)c2ccccc21`, for which the Potency is 0.417 µM (active).

For `[O-][n+]1cccc(-c2nc3c(Cl)cccc3cc2[C@@H](Nc2ncnc3cccnc23)C(F)(F)F)c1`, the Potency is 0.468 µM (active).

In the case of `C[n+]1ccc(-c2c3nc(c(-c4cc[n+](C)cc4)c4ccc([nH]4)c(-c4cc[n+](C)cc4)c4nc(c(-c5cc[n+](C)cc5)c5ccc2[nH]5)C=C4)C=C3)cc1`, the “activity change, negative = cell killing” value was -18.3% (inactive).

With `Oc1cccc(Nc2ccnc3[nH]c4ccccc4c23)c1`, the Potency was 4.11 µM (active).

On to `C[C@]12CCCN1CC1=NNC(=O)c3cc(F)cc4[nH]c2c1c34`, for which the Potency was 3.72 µM (active).

Consider `Cc1c(CN2CCC(Nc3ncnc4sc(CC(F)(F)F)cc34)CC2)ccc2c1cc(C#N)n2Cc1cn[nH]c1`, for which the Potency was 3.32 µM (active).

Consider `C/C(=C\c1csc(C)n1)[C@@H]1C[C@@H]2O[C@]2(C)CCC[C@H](C)[C@H](O)[C@@H](C)C(=O)C(C)(C)[C@@H](O)CC(=O)N1`, for which the Potency was 0.742 µM (active).

For `C=CC(C)(/C=C/c1ccc(O)cc1)CCC=C(C)C` (stereo not given), the Potency was 18.4 µM (active).

With `CCc1ccc2nc(Nc3cc(Cc4ccccc4)nc(NC4CCC(O)CC4)n3)sc2c1` (stereo not given), the Potency is 23.5 µM (active).

For `O=c1c(-c2ccc(O)cc2)coc2cc(O[C@@H]3O[C@H](CO)[C@@H](O)[C@H](O)[C@H]3O)ccc12`, the Potency was 16.6 µM (active).

`COc1cc2c(NC3CCN(C)CC3)nc(N3CCCN(C)CC3)nc2cc1OCCCN(C)C`: the “activity change, negative = cell killing” value was -6.46% (inactive).

`CC(C)(C)NC(=O)c1cncn1C1CCN(c2ccc(-c3nnc(C(F)(F)F)o3)cn2)CC1`: the Potency was 2.35 µM (active).

On to `CCCCCCCOc1ccc(CCC(N)(CO)CO)cc1C(F)(F)F`, for which the Potency was 10.5 µM (active).
